Data taken from PubChem BioAssay (EPA / NIEHS).
Results filed as inconclusive are left out. Calls of active or inactive are those of the source. The calls were made as follows: active = hit-call score of the fitted dose curve at least 0.9, where 1 is the maximum; inconclusive = response in the unintended direction; inactive = score below 0.9.

The compounds below were run on Glyceraldehyde-3-phosphate dehydrogenase (Homo sapiens) (UniProt P04406) (assay: CLD_GAPDH_6hr: CellzDirect (CLD) Gene Expression Assay for Baseline Control (Glyceraldehyde 3-phosphate dehydrogenase) at 6 hours (AID 2283681);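 also: active means increased signal relative to DMSO vehicle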).
Method: CLD_6hr is a cell-based, multiplexed-readout assay that uses hepatocyte, a human liver primary cell, with measurements taken at 6 hours after chemical dosing in a 96-well plate.CLD_GAPDH_6hr is one of 16 assay component(s) measured or calculated from the CLD_6hr assay. It is designed to make measurements of mRNA induction, a form of inducible reporter, as detected with chemiluminescence signals by Quantitative Nuclease Protection Assay (qNPA) technology.Data from the assay component CLD_GAPDH_6hr was analyzed at the endpoint, CLD_GAPDH_6hr, in the positive analysis fitting direction relative to DMSO as the negative control and baseline of activity. Using a type of inducible reporter, gain-of-signal activity can be used to understand changes in the reporter gene as they relate to the gene GAPDH. Furthermore, this assay endpoint can be referred to as a secondary readout, because this assay has produced multiple assay endpoints where this one serves a background control function. To generalize the intended target to other relatable targets, this assay endpoint is annotated to the background measurement intended target family, where subfamily is baseline control.
Human hepatocyte cultures were treated daily for two consecutive days with fresh dosing solutions containing appropriate concentrations of the 320 ToxCast chemicals (chemical identities were blinded to CellzDirect and other ToxCast collaborators), vehicle control (0.2% DMSO), and positive control inducers as summarized in Table 1. Due to the large number of treatment groups and chemicals examined, the ToxCast chemicals were divided into two groups (spanning two independent cultures of hepatocytes from separate donor preparations (Hu778: ToxCast plates 1 and 2; Hu776: ToxCast plates 3 and 4). Each preparation of human hepatocyte cultures was treated with respective vehicle control, medium only control, set of six positive controls/reference chemicals for the five hepatic receptor pathways, and a subset of eight of the ToxCast chemicals (indoxacarb, pyrithiobac-sodium, norflurazon, cyhalofop-butyl, methomyl, thiram, acetochlor, and propiconazole). These replicate data, coupled with internal replicates designed within the blinded ToxCast chemical library, provided additional data to evaluate interindividual differences between hepatocyte preparations and their potential impact on chemical profiles.Cell morphology and integrity were evaluated using phase-contrast microscopy as an indicator of hepatocyte cell health (Tyson & Green, 1987). Cultures for each treatment group (i.e., media, vehicle [0.2% DMSO], positive control inducers [multiple concentrations], and the ToxCast chemicals [multiple concentrations]) were observed and cell morphology was assessed relative to vehicle control cultures at each harvest time point (0, 6, 24, or 48 h). […] Images were evaluated at the conclusion of the study to assess changes in cell integrity and account for the effects of chemical exposure on uncharacteristic changes in concentration-dependent gene expression profiles. The results from these determinations of apparent cytotoxicity were annotated (yes/no) alongside the corresponding qNPA data for reference.At the conclusion of each treatment period, hepatocyte cultures (96-well) were washed with 1 volume of HBSS, lysed by addition of 25 ul ArrayPlate lysis buffer (HTG, Tucson, AZ), and 70 ul/well of Denaturation Oil, denatured by incubation at 95C for 10 min, and frozen at approximately -70C until analysis by nuclease protection assay (qNPA) (Roberts et al., 2007). For qNPA analysis, cell lysates were thawed at 50C for approximately 30 min, qNPA probes were added, and samples were incubated at 95C for 10 min to begin the detection process by denaturing the target RNA, dissociating the duplexes and secondary structure hybridization. At the conclusion of the hybridization period, S1 nuclease reagent was added to each sample to digest all nonprotected nucleotides at 50C for 60-90 min. […]

Glyceraldehyde-3-phosphate dehydrogenase (Homo sapiens), sequence (P04406 whole entry, looked up): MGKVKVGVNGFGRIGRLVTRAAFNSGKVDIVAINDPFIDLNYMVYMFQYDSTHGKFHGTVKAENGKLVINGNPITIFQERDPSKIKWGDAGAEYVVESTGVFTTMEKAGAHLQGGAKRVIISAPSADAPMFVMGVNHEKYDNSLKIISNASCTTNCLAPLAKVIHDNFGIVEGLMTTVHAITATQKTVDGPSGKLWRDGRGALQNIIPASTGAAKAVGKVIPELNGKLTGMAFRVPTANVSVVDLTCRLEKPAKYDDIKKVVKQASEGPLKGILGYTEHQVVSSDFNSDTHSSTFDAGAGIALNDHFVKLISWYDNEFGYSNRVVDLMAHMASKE

| Compound | outcome |
| --- | --- |
| CCCOc1nn(C(=O)NS(=O)(=O)c2ccccc2C(=O)OC)c(=O)n1C | inactive |
| CCCCOC(=O)[C@@H](C)Oc1ccc(Oc2ccc(C#N)cc2F)cc1 | inactive |
| CNC(=O)ON=C(SC)C(=O)N(C)C | inactive |
| CCOP(=S)(OCC)Oc1cc(C)nc(C(C)C)n1 | inactive |
| CCc1cccc(C)c1N(C(=O)CCl)C(C)COC (stereo not given) | inactive |
| Nc1c(Cl)cc([N+](=O)[O-])cc1Cl | inactive |
| COP(=O)(OC)C(O)C(Cl)(Cl)Cl (stereo not given) | inactive |
| CC(=NC#N)N(C)Cc1ccc(Cl)nc1 | inactive |
| CCc1cccc(CC)c1N(COC)C(=O)CCl | inactive |
| CCCSP(=O)(OCC)SCCC | inactive |
| CCCCSP(=O)(SCCCC)SCCCC | inactive |
| C#CCC1=C(C)C(OC(=O)C2C(C=C(C)C)C2(C)C)CC1=O (stereo not given) | inactive |
| COP(=O)(NC(C)=O)SC (stereo not given) | inactive |
| CCOP(=S)(Oc1cnc(C(C)(C)C)nc1)OC(C)C (stereo not given) | inactive |
| O=[N+]([O-])c1cc(C(F)(F)F)c(Cl)c([N+](=O)[O-])c1Nc1ncc(C(F)(F)F)cc1Cl | inactive |
| CC(Oc1cccc(Cl)c1)C(=O)O (stereo not given) | inactive |
| CC1=NNC(=O)N(/N=C/c2cccnc2)C1 | inactive |
| Nc1nc(N)nc(NC2CC2)n1 | inactive |
| CN(C)NC(=O)CCC(=O)O | inactive |
| CCCCOC(=O)c1ccccc1C(=O)O | inactive |

| Compound | outcome |
| --- | --- |
| CCC(CC)Nc1c([N+](=O)[O-])cc(C)c(C)c1[N+](=O)[O-] | inactive |
| CC1(C(=O)Nc2ccc(O)c(Cl)c2Cl)CCCCC1 | inactive |
| C[Si](Cn1cncn1)(c1ccc(F)cc1)c1ccc(F)cc1 | inactive |
| CC(C)=CC1C(C(=O)OCN2C(=O)C3=C(CCCC3)C2=O)C1(C)C (stereo not given) | inactive |
| CCOC(=O)COc1cc(-c2nn(C)c(OC(F)F)c2Cl)c(F)cc1Cl | inactive |
| CNC(=O)ON=C(C)SC | inactive |
| CCC(=NOC/C=C/Cl)C1=C(O)CC(C2CCOCC2)CC1=O (stereo not given) | inactive |
| CSc1nnc(C(C)(C)C)c(=O)n1N | inactive |
| CSC1=N[C@@](C)(c2ccccc2)C(=O)N1Nc1ccccc1 | inactive |
| COc1cc(OC)nc(Sc2cccc(Cl)c2C(=O)O)n1 | inactive |
| CCOP(=O)(OCC)Oc1cc(C)nc(C(C)C)n1 | inactive |
| S=C1NCCN1 | inactive |
| CC(C)[C@H](C(=O)O[C@H](C#N)c1cccc(Oc2ccccc2)c1)c1ccc(Cl)cc1 | inactive |
| CCc1cnc(C2=NC(C)(C(C)C)C(=O)N2)c(C(=O)O)c1 (stereo not given) | inactive |
| CCOP(=O)(SC(C)CC)N1CCSC1=O (stereo not given) | inactive |
| CCCCN(CC)c1c([N+](=O)[O-])cc(C(F)(F)F)cc1[N+](=O)[O-] | inactive |
| Cc1ccn2nc(S(=O)(=O)Nc3c(F)cccc3F)nc2n1 | inactive |
| CCCOCC(=Nc1ccc(Cl)cc1C(F)(F)F)n1ccnc1 | inactive |
| CCOP(=S)(OCC)OC(Cl)C(Cl)(Cl)Cl (stereo not given) | inactive |
| CSc1nc(NC(C)C)nc(NC(C)C)n1 | inactive |
